One assay deals with PUM1 PUF domain R4-APM (Homo sapiens, UniProt Q14671 828-1176, N971A;H972P;Q975M). Briefly: yeast three-hybrid, YBZ-1, SC-Leu-His + 0.5 mM 3-AT, 4 days. To be noted: tags: N-Gal4 AD-HA kept; label: inside an RPR1-promoter hybrid RNA with tandem MS2 sites; ssRNA. The procedure, abridged:
(§1)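 Each repeat of the Pumilio-1 PUF domain was randomized at its three base-contacting residues, and these libraries were co-expressed from a centromeric plasmid with matching RNA elements in strain YBZ-1. After four days on SC-Leu (input) or SC-Leu-His + 0.5 mM 3-AT (selection), the repeat regions were PCR-amplified and Illumina-sequenced. The interaction score compares variant frequency between input and selection as a log change, computed in log2 with a pseudocount of 1 for absent variants.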
Sequence of PUM1 PUF domain R4-APM (Q14671 828-1176 N971A/H972P/Q975M): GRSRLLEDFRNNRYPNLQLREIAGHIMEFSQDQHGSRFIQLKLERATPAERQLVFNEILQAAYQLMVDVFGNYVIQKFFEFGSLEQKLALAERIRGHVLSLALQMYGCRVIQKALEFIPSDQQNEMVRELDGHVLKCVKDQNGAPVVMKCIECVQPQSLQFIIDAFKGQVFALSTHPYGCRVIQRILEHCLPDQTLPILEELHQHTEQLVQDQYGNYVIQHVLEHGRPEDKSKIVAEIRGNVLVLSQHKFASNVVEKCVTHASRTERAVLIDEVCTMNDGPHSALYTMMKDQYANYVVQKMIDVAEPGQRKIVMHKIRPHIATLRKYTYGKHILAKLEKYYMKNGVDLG
Sequence of PUM1 PUF domain R2-LWT (Q14671 828-1176 N899L/Y900W/Q903T): as the sequence (Q14671 828-1176 N971A/H972P/Q975M) above, with N72L, Y73W, Q76T, A144N, P145H, M148Q counted along it
For the sequence “GGCUAGAACUAGUGGAUCCCCCGGCGCCCGGCGGCUCGAGCCCGGGUAAGUGUAUAUAGUCUGCAUGCCGCCGGGCGCCAUGCCUGCAGGUCGACUCUAGAAAACAUG”, the binding signal was 2.03 log2 enrichment (interaction score).
The same measure, in the same setting: as for “GGCUAGAACUAGUGGAUCCCCCGGCGCCCGGCGGCUCGAGCCCGGGUAAGUGUACAUAGUCUGCAUGCCGCCGGGCGCCAUGCCUGCAGGUCGACUCUAGAAAACAUG”, the figure is 2.11 log2 enrichment (interaction score).
For the sequence “GGCUAGAACUAGUGGAUCCCCCGGCGCCCGGCGGCUCGAGCCCGGGUAAGUGUAAAUAGUCUGCAUGCCGCCGGGCGCCAUGCCUGCAGGUCGACUCUAGAAAACAUG”, the binding signal was 4.28 log2 enrichment (interaction score).

The target in the next assay is PUM1 PUF domain R3-SRS (Homo sapiens, UniProt Q14671 828-1176, C935S;Q939S). Described as above. As to conditions: tags: N-Gal4 AD-HA kept; label: inside an RPR1-promoter hybrid RNA with tandem MS2 sites; ssRNA. The procedure, abridged: as §1
Sequence of PUM1 PUF domain R3-SRS (Q14671 828-1176 C935S/Q939S): as the sequence (Q14671 828-1176 N971A/H972P/Q975M) above, with C108S, Q112S, A144N, P145H, M148Q counted along it
Consider “GGCUAGAACUAGUGGAUCCCCCGGCGCCCGGCGGCUCGAGCCCGGGUAAGUGUAAUUAGUCUGCAUGCCGCCGGGCGCCAUGCCUGCAGGUCGACUCUAGAAAACAUG”, for which the binding signal is 1.65 log2 enrichment (interaction score).
On to “GGCUAGAACUAGUGGAUCCCCCGGCGCCCGGCGGCUCGAGCCCGGGUAAGUGUAAAUAGUCUGCAUGCCGCCGGGCGCCAUGCCUGCAGGUCGACUCUAGAAAACAUG”, for which the binding signal was 4.33 log2 enrichment (interaction score).
The same measure, in the same setting: as for “GGCUAGAACUAGUGGAUCCCCCGGCGCCCGGCGGCUCGAGCCCGGGUAAGUGUAAGUAGUCUGCAUGCCGCCGGGCGCCAUGCCUGCAGGUCGACUCUAGAAAACAUG”, the figure is 2.81 log2 enrichment (interaction score).

In another assay the target is PUM1 PUF domain R2-LWT (Homo sapiens, UniProt Q14671 828-1176, N899L;Y900W;Q903T). The assay is described as above. To be noted: tags: N-Gal4 AD-HA kept; label: inside an RPR1-promoter hybrid RNA with tandem MS2 sites; ssRNA. In a few lines:
as §1
As to “GGCUAGAACUAGUGGAUCCCCCGGCGCCCGGCGGCUCGAGCCCGGGUAAGUGUAAAGAGUCUGCAUGCCGCCGGGCGCCAUGCCUGCAGGUCGACUCUAGAAAACAUG”, the binding signal was 2.4 log2 enrichment (interaction score).
Still for that read-out and setting: under “GGCUAGAACUAGUGGAUCCCCCGGCGCCCGGCGGCUCGAGCCCGGGUAAGUGUAAAUAGUCUGCAUGCCGCCGGGCGCCAUGCCUGCAGGUCGACUCUAGAAAACAUG” stands 1.6 log2 enrichment (interaction score); under “GGCUAGAACUAGUGGAUCCCCCGGCGCCCGGCGGCUCGAGCCCGGGUAAGUGUAAAAAGUCUGCAUGCCGCCGGGCGCCAUGCCUGCAGGUCGACUCUAGAAAACAUG”, 5.62 log2 enrichment (interaction score).

The values above are taken from publication PMC8384837, “Expanding the binding specificity for RNA recognition by a PUF domain”.
